# PubChem BioAssay AID1964107 (National Center for Advancing Translational Sciences (NCATS), 2024)
# Several values for one entry are separate records, joined by “and”; a condition that tells them apart may be missing. Equal values may be shown once. Among all 31,000 compounds or so, about 360 (1.2%) were called active. Entries that show only a call come without a potency. Not shown: some 8% with an inconclusive outcome. Calls come from the whole dose curve. For the sample, actives were picked, then their nearest neighbours and some compounds at random.
# Biological target: Polyprotein P1234 (Chikungunya virus (strain S27-African prototype)) (UniProt Q8JUX6)
# Assay: Primary qHTS for inhibitors of NSP2Pro chikungunya virus (CHIKV); note: nearly all actives have a fitted effect of over 60% in size
# Conditions: FRET peptide cleavage, fluorescence 1 h; series mostly up to 24.9 µM
# In short: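 Enzyme 150 nM, substrate 2.5 uM (both final); Tris-HCl 10 mM pH 8.0 + 0.01% Tween 20; cpd up to 25 uM, 7 pts; 15 min preinc., 1 h RT; fluorescence ex 525/em 598.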
# Potency is the fitted concentration of half-maximal effect.
# Polyprotein P1234 (Chikungunya virus (strain S27-African prototype)), sequence (Q8JUX6 whole entry, looked up): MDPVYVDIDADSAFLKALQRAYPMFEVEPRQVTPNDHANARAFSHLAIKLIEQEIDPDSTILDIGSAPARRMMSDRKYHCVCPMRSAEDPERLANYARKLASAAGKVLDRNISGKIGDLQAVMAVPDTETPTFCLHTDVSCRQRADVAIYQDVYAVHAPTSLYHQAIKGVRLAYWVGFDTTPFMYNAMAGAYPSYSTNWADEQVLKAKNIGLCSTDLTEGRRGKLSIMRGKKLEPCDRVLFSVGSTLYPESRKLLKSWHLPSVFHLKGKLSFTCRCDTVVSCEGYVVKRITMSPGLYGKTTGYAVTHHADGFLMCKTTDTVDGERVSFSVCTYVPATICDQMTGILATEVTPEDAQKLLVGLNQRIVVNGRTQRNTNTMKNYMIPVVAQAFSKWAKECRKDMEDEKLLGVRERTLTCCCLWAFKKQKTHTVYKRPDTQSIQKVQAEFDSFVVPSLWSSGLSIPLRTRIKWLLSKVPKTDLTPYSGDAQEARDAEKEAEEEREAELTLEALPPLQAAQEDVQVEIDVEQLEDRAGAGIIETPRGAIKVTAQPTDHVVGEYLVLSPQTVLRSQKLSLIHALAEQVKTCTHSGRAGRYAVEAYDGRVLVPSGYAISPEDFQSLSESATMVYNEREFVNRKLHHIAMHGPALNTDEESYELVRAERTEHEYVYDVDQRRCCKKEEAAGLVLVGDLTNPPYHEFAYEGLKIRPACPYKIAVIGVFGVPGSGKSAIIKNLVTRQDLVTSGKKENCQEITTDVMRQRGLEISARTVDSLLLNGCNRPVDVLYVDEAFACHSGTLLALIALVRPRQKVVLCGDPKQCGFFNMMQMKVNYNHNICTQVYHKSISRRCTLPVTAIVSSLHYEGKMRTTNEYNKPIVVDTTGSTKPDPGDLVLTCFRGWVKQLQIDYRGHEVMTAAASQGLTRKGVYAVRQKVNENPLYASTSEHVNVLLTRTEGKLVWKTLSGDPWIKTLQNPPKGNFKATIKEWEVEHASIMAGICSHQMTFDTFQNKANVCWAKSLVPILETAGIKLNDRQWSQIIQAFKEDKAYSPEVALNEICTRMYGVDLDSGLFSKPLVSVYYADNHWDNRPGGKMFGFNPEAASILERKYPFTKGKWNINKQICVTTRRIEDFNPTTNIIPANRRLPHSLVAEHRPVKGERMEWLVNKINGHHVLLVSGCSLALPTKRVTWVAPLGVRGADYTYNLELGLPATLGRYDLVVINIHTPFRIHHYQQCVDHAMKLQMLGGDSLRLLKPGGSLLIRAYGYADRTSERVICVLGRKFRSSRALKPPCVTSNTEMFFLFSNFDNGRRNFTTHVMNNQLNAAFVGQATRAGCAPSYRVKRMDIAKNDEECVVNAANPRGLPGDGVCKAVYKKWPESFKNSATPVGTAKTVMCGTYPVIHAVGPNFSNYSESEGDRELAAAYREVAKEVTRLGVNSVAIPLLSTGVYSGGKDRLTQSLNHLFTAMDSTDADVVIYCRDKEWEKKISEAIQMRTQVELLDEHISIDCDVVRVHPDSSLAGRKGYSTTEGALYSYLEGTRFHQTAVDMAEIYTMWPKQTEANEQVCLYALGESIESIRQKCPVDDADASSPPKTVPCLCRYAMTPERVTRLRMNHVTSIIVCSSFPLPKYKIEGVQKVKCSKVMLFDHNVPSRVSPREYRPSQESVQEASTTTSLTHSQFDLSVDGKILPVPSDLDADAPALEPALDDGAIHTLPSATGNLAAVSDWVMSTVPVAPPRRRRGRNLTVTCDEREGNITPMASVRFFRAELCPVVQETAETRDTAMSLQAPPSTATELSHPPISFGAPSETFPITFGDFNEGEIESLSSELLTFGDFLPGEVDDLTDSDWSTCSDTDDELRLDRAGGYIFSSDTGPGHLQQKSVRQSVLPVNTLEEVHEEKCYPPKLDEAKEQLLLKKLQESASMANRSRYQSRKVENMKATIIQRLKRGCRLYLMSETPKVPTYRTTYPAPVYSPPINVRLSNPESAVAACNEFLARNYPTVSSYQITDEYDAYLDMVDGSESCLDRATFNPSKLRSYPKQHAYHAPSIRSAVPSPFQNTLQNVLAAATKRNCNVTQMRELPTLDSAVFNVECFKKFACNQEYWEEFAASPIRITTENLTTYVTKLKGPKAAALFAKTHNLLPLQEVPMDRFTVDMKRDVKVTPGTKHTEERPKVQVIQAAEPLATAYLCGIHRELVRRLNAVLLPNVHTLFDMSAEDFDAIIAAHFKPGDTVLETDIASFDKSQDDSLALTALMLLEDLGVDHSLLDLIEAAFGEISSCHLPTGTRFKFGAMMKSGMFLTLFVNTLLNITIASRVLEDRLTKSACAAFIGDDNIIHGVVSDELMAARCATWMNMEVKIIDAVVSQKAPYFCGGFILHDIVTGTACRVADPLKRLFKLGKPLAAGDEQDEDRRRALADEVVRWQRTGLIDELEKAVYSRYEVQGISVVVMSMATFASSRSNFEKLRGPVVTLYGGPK
row,SMILES,Potency
1,O=C(CSc1nccn1Cc1ccc(Cl)cc1)NCc1ccccc1,inactive
2,Cc1ccc(-c2ccccc2CN2CCN([S+](=O)([O-])c3cccc(C(F)(F)F)c3)CC2)cc1Cl,inactive
3,C=CC1C(OC2OC(CO)C(O)C(O)C2O)OC=C(C(=O)OC)C1CC1CC(=O)CC(CCc2ccc(O)cc2)O1 (stereo unspecified),inactive
4,COC(=O)CC[C@@H](C)C1CCC2C3CCC4C[C@H](OC(C)=O)CCC4(C)C3C[C@H](O)C21C (stereo partly specified),inactive
5,COc1ccc(CCNS(=O)(=O)c2cc(-c3cc(C)no3)ccc2C)cc1OC,inactive
6,CCOC(=O)N1CCc2c(sc3c2c(=O)n(Cc2ccccc2)c(=O)n3CC(=O)Nc2cccc(C)c2)C1,inactive
7,O=C(C1CCCC1)N1CC2(CCCN(Cc3ccccn3)C2)Cc2ccccc21 (stereo unspecified),inactive
8,O=C1C(F)N([S+](=O)([O-])c2ccc3c(c2)OCCO3)CCN1[S+](=O)([O-])c1c(F)cccc1F (stereo unspecified),inactive
9,CCOC(=O)c1ccc(NC(=O)C2CC(=O)N(c3ccc(C(C)C)cc3)C2)cc1 (stereo unspecified),inactive
10,Cc1cc(-c2ccc(C)c(S(=O)(=O)N3c4ccccc4CC3C)c2)on1 (stereo unspecified),inactive
11,NC(=O)CN1CC2(CCC1=O)CCN(C[C@@H](O)CO)CC2,inactive
12,CC(Nc1ncnc2ccc(-c3ccc4c(c3)OCO4)cc12)c1ccco1 (stereo unspecified),inactive
13,CCCC12CN3CC(CCC)(CN(C1)C3c1c[nH]c3ccc(OC)cc13)C2=O (stereo unspecified),inactive
14,O=C(CSc1ncc(CO)n1Cc1ccc(Cl)cc1)NCc1ccc(F)cc1,inactive
15,CCc1ccc(NC(=O)C(=O)NNC(=O)Cc2ccc(Cl)c(Cl)c2)cc1,inactive
16,Cc1ccccc1-c1nc(NCc2ccc(-c3cccnc3)cc2)c2ccccc2n1,inactive
17,O=C(Cn1c(=O)n(-c2ccc(F)cc2)c(=O)c2sccc21)Nc1cccc(C(F)(F)F)c1,inactive
18,CC(C)NC(=O)NCC1Cn2cccc2C(=O)N1Cc1ccccc1 (stereo unspecified),inactive
19,COc1ccc2oc(=O)c(-c3cn4c(n3)sc3cc(OC)ccc34)cc2c1,inactive
20,COc1ccc(C2CC(=O)N(Cc3ccccc3C)c3c2c(C)nn3-c2nc(C)cc(C)n2)c(OC)c1 (stereo unspecified),inactive
21,COc1ccccc1CNC(=O)CN1CCCC(CO)(CC2CC2)C1 (stereo unspecified),inactive
22,COC([CH2][Hg])CNC(=O)c1ccccc1OCC(=O)O (stereo unspecified),1.49 µM (active)
23,Cc1ccc(CNC(=O)CSC2=Nc3ccccc3C3=NC(C)C(=O)N23)cc1 (stereo unspecified),inactive
24,COc1ccc(C2=Nn3c(nnc3-c3ccccc3OC)SC2)cc1OC1CCCC1,inactive

row,SMILES,Potency
1,CC(C)Nc1ncc(C(=O)NC2CCCN(CCc3ccccc3)C2)cn1 (stereo unspecified),inactive
2,Clc1ccccc1CSc1nncn2c1cc1occc12,inactive
3,Cc1ccc(C2CCN(C(=O)c3cnn(-c4ccccc4Cl)c3C3CCN(C(=O)OC(C)(C)C)CC3)C2)cc1 (stereo unspecified),inactive
4,O=C(Nc1ccc(O)c(-c2nc3ccccc3o2)c1)c1ccc(-c2cccc(Cl)c2)o1,inactive
5,Cc1ncc([N+](=O)[O-])n1C[C@H](O)CN1CCOCC1,inactive
6,Cc1cn2nc(C(=O)NC3CCCC3)cc2c(N2CCSCC2)n1,inactive
7,C=C1C(=O)OC2C=C(C)CC/C=C(\CO)CC(O)C12 (stereo unspecified),inactive
8,CN(C)c1cccc(-c2cnc(Nc3cnccn3)c3c2CCO3)c1,inactive
9,Cc1nn(C(C)C(=O)NCCc2ccccc2)c(=O)c2c1sc1ccccc12 (stereo unspecified),inactive
10,COc1ccc(CCn2cc3c(c2-c2ccc(Br)cc2)c(=O)n(C)c(=O)n3C)cc1OC,inactive
11,CN1CCCN(C(=O)CN2CC3CC(C2)[C@H]2CCCC(=O)N2C3)CC1 (stereo partly specified),inactive
12,COc1ccc(-c2nc(S(=O)(=O)c3ccccc3)c(N3CCCCC3)o2)cc1,11.2 µM (active)
13,Cc1ccc(CN(C(=O)c2ccccc2[N+](=O)[O-])c2ccccn2)cc1,inactive
14,Fc1cc(Nc2nc(-c3ccncc3)nc3ccccc23)ccc1N1CCCCC1,inactive
15,CCOc1ccc(NC(=O)c2c(NC(=O)Cc3ccccc3)sc3c2CCC(C)C3)cc1 (stereo unspecified),3.38 µM (active)
16,O=C(Nc1nc(-c2ccccc2)cs1)c1ccncc1NS(=O)(=O)c1ccc(-c2ccccc2)cc1,inactive
17,Oc1ccc2c3c1O[C@H]1c4[nH]c5c(N=C=S)cccc5c4C[C@@]4(O)[C@@H](C2)N(CC2CC2)CC[C@]314,inactive
18,Cc1cccc(Nc2nc(C)nc(N)c2S(=O)(=O)c2ccccc2)c1,inactive
19,O=C(Nc1ncc(Cc2ccc(C(F)(F)F)cc2)s1)c1ccc(-c2ccc([N+](=O)[O-])cc2)o1,inactive
20,N#CSc1cc(SC#N)c(N)nc1N,664 nM (active) and 351 nM (active) and 1.24 µM (active)
21,CC1CCN(S(=O)(=O)c2ccc3c(ccn3CCC(=O)NCc3ccc(N(C)C)cc3)c2)CC1,inactive
22,COc1ccc(-c2ccc3ncn(C4CC4)c(=O)c3n2)cn1,inactive
23,COc1cc(C(C)=O)ccc1O[C@@H]1O[C@H](CO[C@@H]2OC[C@@H](O)[C@H](O)[C@H]2O)[C@@H](O)[C@H](O)[C@H]1O,inactive
24,COc1cccc(-c2cc(C(=O)N3CCN(c4ncccn4)CC3)c3cnn(C)c3n2)c1,inactive

row,SMILES,Potency
1,COc1cccc(CNc2ccc(S(=O)(=O)Nc3cc(C)on3)cc2)c1O,inactive
2,COc1ccc(N2Cc3cccc(C(=O)O)c3C2=O)cc1OC,inactive
3,N#Cc1ccc(NCCNCC(=O)N2CCCC2C#N)nc1 (stereo unspecified),inactive
4,Cc1cccc(OCCCC(=O)Nc2sc3c(c2C(N)=O)CCC(C)C3)c1 (stereo unspecified),inactive
5,Cc1nc(C)c(-c2ccc3ncnc(NCc4ncc[nH]4)c3c2)s1,inactive
6,CCN(c1ncnc2c1cnn2-c1ccc(C)cc1)C1CCCCC1,inactive
7,COc1ccc(-c2ccccc2C(=O)NCC#N)nn1,inactive
8,Cc1ccc(Cl)cc1NC(=O)C1CCCN(c2cnccn2)C1 (stereo unspecified),inactive
9,Cc1ccc(-c2ccc(=O)n(CCNC(C)c3ccco3)n2)cc1 (stereo unspecified),inactive
10,Cc1cnc(C2CCC2)n1C1CCN(C(=O)CCC2CCCC2)CC1,inactive
11,COC(=O)c1ccccc1NC(=O)c1ccc(COc2ccccc2Cl)o1,inactive
12,COc1cccc(-c2nc(S(=O)(=O)c3ccc(C)cc3)c(NCc3ccccc3)o2)c1,inactive
13,CCOCCOC1CCN(S(=O)(=O)c2ccc(OC)cc2)CC1,inactive
14,OCC1(CCCc2ccccc2)CCCNC1 (stereo unspecified),inactive
15,Cc1c(P(=S)(c2ccccc2)c2ccccc2)[n+]2ccccc2n1CCCCc1ccccc1,inactive
16,COc1ccc(OC)c(NC(=O)C2CCCN(S(=O)(=O)c3ccc4c(c3)CCCC(=O)N4)C2)c1 (stereo unspecified),inactive
17,N#Cc1cc(-c2nc(Nc3ccc(F)c(F)c3)c3ccccc3n2)ccn1,inactive
18,COC(=O)c1c(NC(=O)CCCOc2ccccc2)sc2c1CCC(C)C2 (stereo unspecified),inactive
19,Cc1cccc(NC(=O)CSc2ncc(-c3ccccc3)[nH]2)c1C,inactive
20,COCC(=O)N(C[C@H]1O[C@@H](CC(=O)NC2CC2)[C@H](O)[C@@H]1O)C[C@H]1O[C@@H](CC(=O)NC2CC2)[C@H](O)[C@@H]1O,inactive
21,COc1ccc(NC(=O)Cn2c(=O)n(CCC(C)C)c(=O)c3cccnc32)cc1Cl,inactive
22,O=C(NCc1ccc(Cl)cc1)c1cc(-c2ccc[nH]2)n[nH]1,8.91 µM (active)
23,Cn1nnnc1Sc1ncnc2n[nH]c(-c3cccc(S(C)(=O)=O)c3)c12,2.82 µM (active)
